According to PubChem BioAssay:
Values without a mark were called inactive. For some of these results: Results with a measured potency or affinity are listed apart. The source made the active and inactive calls. Unless noted, no rule for the calls is given here.

What was measured:
[1] = antimalarial activity against Dd2 strain (AID 2302;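 active = growth inhibition above 50% at the single 2 µM test dose, taken to imply half-maximal potency below 2 µM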;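 also: 0% = DMSO untreated growth and 100% = chloroquine plus artemisinin killed control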); settings: P. falciparum Dd2 in RBCs, LDH growth readout, 72 h; at 2 µM; hits give high values
[2] = HepG2 cytotoxicity, primary screen, cytotoxicity control for P. falciparum antimalarial project, cell-based, ATP luminescence (AID 2303;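 active = inhibition above 50%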;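 also: 0% = DMSO wells and 100% = digitonin-killed cells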); settings: HepG2 viability, 24-48 h, at 10 µM, hits give high values
[3] = target: L-lactate dehydrogenase (Plasmodium falciparum (isolate CDC / Honduras)) (UniProt Q27743); test: PfLDH activity inhibition – cell lysate, 3D7 strain, counter-screen for P. falciparum growth inhibition project (AID 2304);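 also: 0% = vehicle and 100% = reference inhibitor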; settings: P. falciparum 3D7 crude extract, LDH APAD/NBT absorbance; at 2 µM; hits give high values
Chain of L-lactate dehydrogenase (Plasmodium falciparum (isolate CDC / Honduras)) (Q27743 whole entry, looked up): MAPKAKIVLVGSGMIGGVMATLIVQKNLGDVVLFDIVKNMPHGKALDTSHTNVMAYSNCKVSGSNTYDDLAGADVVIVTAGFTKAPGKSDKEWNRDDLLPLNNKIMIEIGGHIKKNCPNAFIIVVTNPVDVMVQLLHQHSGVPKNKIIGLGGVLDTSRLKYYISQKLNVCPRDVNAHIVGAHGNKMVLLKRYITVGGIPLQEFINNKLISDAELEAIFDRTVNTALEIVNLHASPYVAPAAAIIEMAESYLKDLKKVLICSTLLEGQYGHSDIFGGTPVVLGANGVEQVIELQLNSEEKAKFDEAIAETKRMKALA

[4] = inhibition of 3D7 malaria parasite growth – strain 3D7 (AID 2306);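 also: 0% = DMSO wells and 100% = chloroquine plus artemisinin control wells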; settings: P. falciparum 3D7 erythrocytic growth, LDH absorbance, 72 h; at 2 µM; hits give high values
[5] = target: Calcium-dependent protein kinase 1 (Plasmodium falciparum (isolate 3D7)) (UniProt P62344); test: PfCDPK1 kinase inhibitors, biochemical, TCAMS library (AID 1159585; cut-off not given, nearly all actives have IC50 up to about 0.98 µM;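 also: inhibitors leave more ATP so luminescence rises with inhibition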); settings: recombinant PfCDPK1, Kinase-Glo ATP depletion luminescence
Chain of Calcium-dependent protein kinase 1 (Plasmodium falciparum (isolate 3D7)) (P62344 whole entry, looked up): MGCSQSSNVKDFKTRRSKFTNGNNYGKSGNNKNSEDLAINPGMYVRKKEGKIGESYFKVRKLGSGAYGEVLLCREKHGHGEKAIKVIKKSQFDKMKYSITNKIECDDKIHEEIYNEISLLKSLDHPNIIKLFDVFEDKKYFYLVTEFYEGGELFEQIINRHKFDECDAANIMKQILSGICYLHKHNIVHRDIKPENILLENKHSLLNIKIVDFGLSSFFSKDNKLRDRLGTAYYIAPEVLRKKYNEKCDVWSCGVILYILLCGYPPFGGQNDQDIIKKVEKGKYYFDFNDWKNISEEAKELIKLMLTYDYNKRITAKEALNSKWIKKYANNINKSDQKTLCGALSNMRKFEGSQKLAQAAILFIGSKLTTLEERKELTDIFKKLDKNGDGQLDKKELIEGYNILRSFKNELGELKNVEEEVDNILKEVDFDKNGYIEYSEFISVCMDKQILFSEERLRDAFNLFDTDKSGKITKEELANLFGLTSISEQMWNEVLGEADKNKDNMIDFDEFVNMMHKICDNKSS

[6] = target: Plasmodium falciparum protein kinase 6 (PK6, PF3D7_1337100) (UniProt Q8IDW1); test: PfPK6 kinase inhibitors, biochemical, TCAMS library (AID 1159586); settings: recombinant PfPK6, Kinase-Glo ATP depletion luminescence
Chain of Plasmodium falciparum protein kinase 6 (PK6, PF3D7_1337100) (Q8IDW1 1-305): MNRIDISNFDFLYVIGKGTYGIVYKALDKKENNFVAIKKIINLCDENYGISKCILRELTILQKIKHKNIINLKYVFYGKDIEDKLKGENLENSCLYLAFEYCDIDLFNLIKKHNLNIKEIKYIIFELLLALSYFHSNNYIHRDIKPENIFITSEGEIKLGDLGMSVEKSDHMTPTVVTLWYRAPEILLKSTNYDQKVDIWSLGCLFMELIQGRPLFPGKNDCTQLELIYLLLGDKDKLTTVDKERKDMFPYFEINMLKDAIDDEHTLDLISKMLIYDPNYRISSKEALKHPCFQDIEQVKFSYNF

[7] = target: Protein kinase 7 (PK7), Plasmodium falciparum 3D7 (PF3D7_0213400) (UniProt Q7YTF7); test: inhibition of Plasmodium PK7 catalytic activity – biochemical, TCAMS antimalarial set, Kinase-Glo luminescence (AID 1159587); settings: recombinant PfPK7, Kinase-Glo ATP depletion luminescence
Chain of Protein kinase 7 (PK7), Plasmodium falciparum 3D7 (PF3D7_0213400) (Q7YTF7 1-343): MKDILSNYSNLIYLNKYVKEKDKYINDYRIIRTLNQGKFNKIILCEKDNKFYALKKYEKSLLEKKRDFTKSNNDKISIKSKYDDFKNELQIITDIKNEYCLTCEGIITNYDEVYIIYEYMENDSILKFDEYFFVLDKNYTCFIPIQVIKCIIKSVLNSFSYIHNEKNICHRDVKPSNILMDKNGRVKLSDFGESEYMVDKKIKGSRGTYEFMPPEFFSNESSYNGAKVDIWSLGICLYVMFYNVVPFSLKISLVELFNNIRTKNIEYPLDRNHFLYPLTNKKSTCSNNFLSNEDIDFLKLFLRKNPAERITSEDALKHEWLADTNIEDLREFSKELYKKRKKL

[8] = target: Calcium-dependent protein kinase 4 (Plasmodium falciparum (isolate 3D7)) (UniProt Q8IBS5); test: PfCDPK4 kinase inhibitors, biochemical, TCAMS library (AID 1159588; cut-off not given, nearly all actives have IC50 up to about 0.91 µM); settings: recombinant PfCDPK4, Kinase-Glo ATP depletion luminescence
Chain of Calcium-dependent protein kinase 4 (Plasmodium falciparum (isolate 3D7)) (Q8IBS5 whole entry, looked up): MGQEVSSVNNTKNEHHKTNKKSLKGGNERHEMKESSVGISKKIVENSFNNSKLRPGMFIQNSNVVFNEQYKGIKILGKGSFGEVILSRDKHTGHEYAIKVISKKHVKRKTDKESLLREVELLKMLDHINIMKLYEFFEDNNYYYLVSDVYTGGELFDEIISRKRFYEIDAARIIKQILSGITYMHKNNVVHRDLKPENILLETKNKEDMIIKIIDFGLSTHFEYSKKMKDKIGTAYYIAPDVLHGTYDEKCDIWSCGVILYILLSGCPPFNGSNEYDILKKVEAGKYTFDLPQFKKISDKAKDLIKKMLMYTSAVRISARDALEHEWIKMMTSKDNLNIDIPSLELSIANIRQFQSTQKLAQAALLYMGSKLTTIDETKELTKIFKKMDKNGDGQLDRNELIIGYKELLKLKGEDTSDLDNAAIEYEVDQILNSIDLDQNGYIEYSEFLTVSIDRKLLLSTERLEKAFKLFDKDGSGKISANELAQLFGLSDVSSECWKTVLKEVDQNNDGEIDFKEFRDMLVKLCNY

SMILES	growth inhibition [1]	inhibition [2]	inhibition [3] [%]	growth inhibition [4]	outcome [5]	outcome [6]	outcome [7]	outcome [8]
CN1CCN(CCCNCc2cccc(-c3ccc(CNCCc4ccccc4)cc3)c2)CC1	20%	36%	-9	100% (active)	inactive	inactive	inactive	inactive
O=C(/C=C/c1ccc2ccccc2c1)NCC1(c2ccc(-c3ccccc3)cc2)CCOCC1	34%	9%	0	95% (active)	inactive	inactive	inactive	inactive
Cc1[nH]c(C)c(-c2ccc(OCCn3cnc(Cl)c3Cl)cc2)c(=O)c1Br	35%	2%	2	95% (active)	inactive	inactive	inactive	inactive
Cc1cnc2ccc(NS(=O)(=O)c3sc4ccc(Cl)cc4c3C)cc2c1N1CCNCC1	-1%	-9%	4	99% (active)	inactive	inactive	inactive	inactive
NC(=NCc1ccccc1Cl)NCCc1c[nH]c2ccccc12	45%	16%	2	83% (active)	inactive	inactive	inactive	inactive
CC(C)(C)c1ccc(NC(=O)Nc2ccc(Cn3ncc(N4CCCNCC4)c(Cl)c3=O)cc2)cc1	33%	-4%	-7	95% (active)	inactive	inactive	inactive	inactive
CCOc1cc(C(=O)NCc2ccc(Cl)c(Cl)c2)ccc1-c1nc2ccc(Cl)cc2[nH]1	4%	10%	-2	97% (active)	inactive	inactive	inactive	inactive
O=C(N[C@@H](Cc1ccccc1)[C@H](O)CNCCC(F)(F)F)c1cccc(CCC2CC2)c1	13%	-4%	5	87% (active)	inactive	inactive	inactive	inactive
COc1cc2nc(NCC3CCN(C(=O)c4ccc(-c5ccc(C(=O)N(C)C)cc5C)cc4)CC3)nc(N)c2cc1OC	34%	2%	1	101% (active)	inactive	inactive	inactive	inactive
CCn1c(Sc2ccc([N+](=O)[O-])c(C#N)c2)nnc1-c1ccc(Cl)cc1	7%	2%	-2	93% (active)	inactive	inactive	inactive	inactive
COc1ccc(Cl)c(CC2c3cc(O)c(Cl)cc3CCN2C)c1 (stereo not drawn)	72% (active)	9%	-1	98% (active)	inactive	inactive	inactive	inactive
O=C(c1cc2c(s1)-c1cccc(Cl)c1SC2)N1CCN(c2ccncc2)CC1	36%	45%	1	94% (active)	inactive	inactive	inactive	inactive
CCCNCc1ccc(-c2ccc(CN(CC3CCCO3)C(=O)COc3ccccc3Cl)cc2)nc1 (stereo not drawn)	11%	5%	-3	89% (active)	inactive	inactive	inactive	inactive
Cc1ccc(Oc2ccccc2NC(=O)CCc2nc3ccccc3c(=O)[nH]2)cc1	99% (active)	3%	-3	100% (active)	inactive	inactive	inactive	inactive
CCC[C@@H]([C@@H](CC(C)C)C(=O)N[C@@H](CCCCNC(=O)c1cccc(OC)c1)C(=O)Nc1nccs1)N(O)C=O	99% (active)	5%	-4	100% (active)	inactive	inactive	inactive	inactive
C=CCN1C(=O)C(C(C)=O)=C(O)C1c1ccccc1 (stereo not drawn)	97% (active)	41%	-4	93% (active)	inactive	inactive	inactive	inactive
O=C(/C=C/c1ccc(Cl)c(Cl)c1)NCCCCCN1CCN(C(=O)Nc2ccc(OC(F)F)cc2)CC1	-2%	20%	4	99% (active)	inactive	inactive	inactive	inactive
FC(F)(F)c1ccc2nc(-c3ccc(-c4cccc(CN5CCCCC5)c4)cc3)[nH]c2c1	99% (active)	22%	2	100% (active)	inactive	inactive	inactive	inactive
COc1cccc(-c2cc(-c3ccc(NC(=O)c4ccccc4)cc3)c3c(N)ncnc3n2)c1	98% (active)	-4%	0	99% (active)	inactive	inactive	inactive	inactive
CC(C)OC(=O)c1ccccc1S(N)(=O)=O	-2%	-6%	1	97% (active)	inactive	inactive	inactive	inactive
Cc1cccc(CN2CCCN(Cc3ccc(C(=O)Nc4ccc(C)c(F)c4)cc3)CC2)c1	3%	47%	-4	85% (active)	inactive	inactive	inactive	inactive

SMILES	growth inhibition [1]	inhibition [2]	inhibition [3] [%]	growth inhibition [4]	outcome [5]	outcome [6]	outcome [7]	outcome [8]
CN(C(=O)/C=C/c1c(Cl)cccc1Cl)C1CCN(CCCCCNC(=O)/C=C/c2ccc(Cl)c(Cl)c2)CC1	62% (active)	78% (active)	4	92% (active)	inactive	inactive	inactive	inactive
Cn1c(NC(=O)CCCCCNC(=O)c2ccc(O)c(-c3ccc(Cl)c(Cl)c3)c2)nc2ccccc21	55% (active)	-6%	7	100% (active)	inactive	inactive	inactive	inactive
COc1cc2c(cc1OC)CC(NCc1ccc(-c3ccc4nc[nH]c4c3)cc1)C2	92% (active)	40%	0	97% (active)	inactive	inactive	inactive	inactive
COc1cc2c(cc1C=CC(=O)N1CCN(Cc3nc4sc(C)c(C)c4c(=O)[nH]3)CC1)OC(C)C2 (stereo not drawn)	87% (active)	-1%	-9	82% (active)	inactive	inactive	inactive	inactive
Cc1cccc2[nH]c(-c3ccc(-c4ccc(CNCc5cccc(N)c5)cc4)cc3)nc12	84% (active)	12%	-9	102% (active)	inactive	inactive	inactive	inactive
Cc1cccc2[nH]c(-c3cccc(-c4ccc(NC(=O)Nc5ccsc5)cc4)c3)nc12	99% (active)	27%	0	100% (active)	inactive	inactive	inactive	inactive
O=c1cc(NCCCNCc2cc(Cl)c(Cl)cc2Cl)[nH]c2ccccc12	20%	7%	-1	93% (active)	inactive	inactive	inactive	inactive
CCc1ccc(CN2CCC(NC(=O)c3ccc(-c4ccccc4F)s3)CC2)cc1	12%	35%	2	80% (active)	inactive	inactive	inactive	inactive
COc1ccc2ncc(F)c(CCN3C[C@H](CNCc4ccc5c(c4)OCCO5)[C@H](O)C3)c2n1	35%	18%	7	94% (active)	inactive	inactive	inactive	inactive
COc1ccc2sc(CNCCCNc3cc(=O)c4ccccc4[nH]3)c(Cl)c2c1	42%	1%	-4	85% (active)	inactive	inactive	inactive	inactive
Cc1[nH]c2ccc(-c3ccc(OC(F)(F)F)cc3)cc2c(=O)c1C#N	97% (active)	-5%	-9	98% (active)	inactive	inactive	inactive	inactive
CCOc1ccc(C(=O)N2CCOC(CCN3CCC(c4ccccc4)CC3)(c3ccc(Cl)c(Cl)c3)C2)cc1 (stereo not drawn)	71% (active)	14%	8	88% (active)	inactive	inactive	inactive	inactive
O=C(N[C@H]1CCN(Cc2ccc(OCCCN3CCCCC3)cc2)C1)c1ccc(Cl)c(Cl)c1	36%	27%	0	102% (active)	inactive	inactive	inactive	inactive
CS(=O)(=O)c1ccc(CNCc2cccc(-c3cccc(-c4nc5ccc(C(F)(F)F)cc5[nH]4)c3)c2)cc1	96% (active)	5%	2	103% (active)	inactive	inactive	inactive	inactive
Cc1[nH]c(C)c(-c2ccc(-c3ccc(OC(F)(F)F)cc3)cc2)c(=O)c1Br	97% (active)	33%	-3	96% (active)	inactive	inactive	inactive	inactive
CC1=C(C(=O)OCCOCc2ccccc2)C(c2ccccc2C(F)(F)F)C(C(=O)OCCOCc2ccccc2)=C(C)N1	87% (active)	-7%	3	89% (active)	inactive	inactive	inactive	inactive
CCNc1c2ccc(Cl)cc2nc2ccc(OC)cc12	100% (active)	16%	0	99% (active)	inactive	inactive	inactive	inactive
CCOC(=O)C(C(C)=O)C(c1ccccc1)C(C(C)=O)C(=O)OCC (stereo not drawn)	14%	6%	2	95% (active)	inactive	inactive	inactive	inactive
CNC(=O)c1cc(F)c(F)cc1Nc1nc(Nc2cccc(CS(C)(=O)=O)c2)ncc1Cl	90% (active)	52% (active)	3	91% (active)	inactive	inactive	inactive	inactive
Cc1ccn2c(C(=O)N3CCN(c4cccc5c4nc(-c4ccoc4)n5Cc4ccccn4)CC3)c(C)nc2c1	99% (active)	2%	-1	98% (active)	inactive	inactive	inactive	inactive
